This is an account of results in PubChem BioAssay AID602346 (Broad Institute, 2012).

Molecules are shown by their SMILES. In all, about 340,000 compounds went through this assay and about 1,200 (0.35%) were called active. The sample as a whole holds a higher share of actives than the screen did. Unmarked numbers belong to inactive results. No stated cut-off is given here; in the data, active means inhibition above about 50% (passing the limit was not always enough); inconclusive means no clear call, values can overlap the other calls; inactive means below about 31%.

A short description of the assay: HIV Vif self-association inhibitors, primary screen, imaging, HEK293T, single point (AID 602346). The note with it: HEK293T cells, Vif self-association by quenched fluorescence, 24 h, at 7.49 µM, active compounds read high.
Turning to `O=C(c1ccco1)N1CCN(C(=O)C2c3ccccc3Oc3ccccc32)CC1`, the inhibition (commonly the change of the read-out against control, counted positive when it falls) was 2.39%.
The figure for `COc1ccc(-c2nc3cnccn3c2NC2CCCCC2)cc1-c1cccc(Cl)c1` is 51.8% (active); for `COc1cccc(NC(=O)CSc2nnc(Cc3ccc(OC)c(OC)c3)o2)c1` it is 60.1% (active).
On to `Cc1cc(=O)[nH]c(SCC(=O)Nc2ccc(Br)cc2)n1`, for which the inhibition is -3.77%.
The figure for `O=C(NCc1cccnc1)Nc1ccccc1F` is 20.3%; for `CCOC(=O)c1ccc(Nc2cc3ccccc3c(=O)[nH]2)cc1` it is 9.05%; for `O=S(=O)(Nc1cccc(-n2cnnn2)c1)c1cnc(Cl)c(Cl)c1` it is -0.268%.
The figure for `Cc1cc2nc(-c3ccc(Cl)cc3)c(Cc3cccc(F)c3)n2c(C)c1Br` is 16.2%; for `COc1ccc(CNC(=O)[C@H](Cc2c[nH]c3ccccc23)NC(C)=O)cc1OC` it is -6.67%.
Consider `Cc1cc(C)c2c(-c3ccc(F)cc3)c(C#N)c(=O)n(C)c2n1`, for which the inhibition was 54.6% (active).
The figure for `O=C(CCc1ccc(O)cc1)NN=Cc1cc(Br)ccc1O` is -6.15%; for `Cc1ccc(C)c(N2CCN(S(=O)(=O)c3c(C)[nH]c(C)c3C(=O)N3CCCC3)CC2)c1` it is 1.25%; for `O=C(NCc1cccnc1)c1ccccc1NC(=O)c1c(F)cccc1F` it is -6.43%.
The value for `COc1ccc(/C=C(\C#N)c2c[nH]c3ccccc23)cc1` was 52.1% (active).
The value for `COc1ccc(C(=O)N[C@H](C(=O)NCc2ccccc2)C(C)C)cc1` was 4.63%; that for `Cc1nc2c(OCc3ccc(Cl)cc3)cccn2c1N(C)Cc1cccs1` was -12.4%; that for `Nc1c(N(Cc2ccco2)C(=O)c2cccc(F)c2)c(=O)[nH]c(=O)n1Cc1ccccc1` was 6.01%.
As to `CC(=O)c1ccc(Nc2nc(C(N)c3ccccc3)cs2)cc1` (stereo not given), the inhibition is -5.96%.
Take `NC(Cc1ccccc1)c1csc(Nc2cc(Oc3ccccc3)ncn2)n1` (stereo not given): the inhibition was -3.02%.
The value for `Cn1c(N)cc(-c2ccc(F)cc2)c(C#N)c1=O` was -9.36%; that for `O=C(COc1ccccc1Cl)Nc1ccccc1C(=O)NC1CC1` was -13.2%; that for `COc1ccc(N/C=C(\C2OC(=O)c3ccccc32)[N+](=O)[O-])cc1` (stereo not given) was 50.1% (active).
`CCN(CC)S(=O)(=O)c1ccc2c3c(cccc13)C(=O)S2`: the inhibition was -0.161%.
As to `COc1ccc(NC2CCCN(C(=O)c3ccccc3-c3ncc[nH]3)C2)cc1` (stereo not given), the inhibition was 10.8%.
The figure for `CC(=O)NC(Cc1c[nH]c2ccccc12)C(=O)NCCc1ccccc1` (stereo not given) is 50.4% (active); for `CCCOc1ccccc1C1CC(=O)Nc2cc3c(cc21)OCO3` (stereo not given) it is -2.32%.
The value for `CCOCC(=O)Nc1cc(OC)c(Cl)cc1OC` was -3.02%; that for `CC1CCN(c2ccc3c(c2)S(=O)(=O)c2cc(C(=O)O)ccc2C3=O)CC1` was -0.214%.
Take `Cn1c(/C(C#N)=C2/CCCCCN2)nc2ccccc21`: the inhibition was 5.07%.
In the case of `CN(C)CCNC(=O)c1cccc(-c2cnc3c(NC=O)cc(-c4cccc(C(F)(F)F)c4)cn23)c1`, the inhibition was 5.61%.
The figure for `O=C1[C@H]2[C@@H](c3ccc(C(F)(F)F)cc3)N[C@]3(CCCN(Cc4ccc(Cl)cc4)C3=O)[C@H]2C(=O)N1Cc1ccccc1` is 2.09%.
The value for `COc1cccc(-c2cnc(OC(C)(C)C)nc2OC(C)(C)C)c1` was -0.006%; that for `CCOC(=O)c1nc(Nc2ccc(C(=O)OC)cc2)c2ccccc2n1` was 99.4% (active).
The figure for `CCN(CC)C(=O)C1=C(C)N(Cc2ccc(C(C)(C)C)cc2)C(=O)C(CC(=O)NCc2cccc3ccccc23)C1` (stereo not given) is -1.52%.
With `CCN(CC)CCCC(C)n1c2nc(=O)[nH]c(=O)c-2nc2cc(Cl)ccc21` (stereo not given), the inhibition is 128% (active).
The figure for `COc1ccc(CC(NC(C)=O)C(=O)NC2CCN(C(=O)C3CC3)CC2)cc1OC` (stereo not given) is -0.652%.
The value for `COc1ccc(NC(=O)C2=C(C)NC(=O)NC2c2ccccc2[N+](=O)[O-])cc1` (stereo not given) was -2.26%.
The value for `C#Cc1cc(N2CCN(C(=O)c3ccoc3)CC2)n2nc(-c3cccc(Cl)c3)cc2n1` was -5.39%.
For `Cc1ccccc1C1=NC(C(F)(F)F)(C(F)(F)F)c2c(n(-c3ccc(F)cc3)c(=O)[nH]c2=O)N1`, the inhibition is -7.19%.
Take `COc1ccc(C2CC(c3ccc([N+](=O)[O-])cc3)=NN2C(C)=O)cc1` (stereo not given): the inhibition is 1.95%.
The figure for `COc1ccccc1C(C)NC(=O)Cc1ccsc1` (stereo not given) is 98.8% (active); for `CN(C)C(=O)CCc1ccc2c3c([nH]c2c1)[C@]1(CCc2ccccc2)[C@@H](C(=O)N2CCCCC2)C[C@H](CC(=O)NCCC2=CCCCC2)C(=O)N1CC3` it is 2.36%; for `CCCCCCNC(=O)O[C@H]1CN(C(=O)OC(C)C)N(C(=O)OC(C)C)[C@@H]2CN(S(=O)(=O)c3ccc(C)cc3)C[C@]12O` it is -2.14%.
Turning to `Cc1ccc(-c2cnc(C(O)c3cc(Cl)cc(Cl)c3)[nH]2)cc1` (stereo not given), the inhibition is -6.84%.
Regarding `CCOC(=O)[C@H]1Nc2ccc(Cl)cc2[C@@H]2[C@H]1C1CC(c3ccccc31)N2C(=O)OCc1ccccc1` (stereo not given in full), the inhibition is 2.38%.
The value for `COc1ccc(CC(NC(C)=O)C(=O)NC2CCN(C(=O)Nc3ccc(C#N)cc3)CC2)cc1OC` (stereo not given) was -4.35%; that for `COc1ccc(/C=C/C(=O)c2c(O)cc(OC)cc2OC)cc1` was -16.7%; that for `COc1ccc(NC(=O)C2Cc3c(-c4ccc5c(c4)OCO5)ccnc3O2)cn1` (stereo not given) was -5.58%.
Regarding `Oc1cccc2cc(-c3ccncc3)cnc12`, the inhibition was 11.1%.
The figure for `Cc1nc2c(OCc3ccc(Cl)cc3Cl)cccn2c1N(C)CC1CC1` is -14%; for `C#Cc1ccc(NC(=O)C2(C)CCN2C(=O)Cc2ccc(-c3ccccc3)cc2)cc1` (stereo not given) it is -14.6%; for `CN(Cc1ccccc1)C(=O)CCC1CCN(C(=O)c2ccco2)CC1` it is 132% (active).
With `C=C1C(=O)[C@]23C[C@H]1CCC2[C@@]1(C)C(C[C@@H]3O)[C@](C)(C(=O)O)CC[C@@H]1O` (stereo not given in full), the inhibition is 12.6%.
The figure for `O=C(CN1C(=O)c2cccc3cccc1c23)Nc1ccccc1` is 2.82%; for `CC1(C(=O)Nc2cccc(Oc3ccccc3)c2)CCN1Cc1ccccc1Cl` (stereo not given) it is 1.11%.
`Cc1ccccc1Cn1c(C)c(C(=O)NCc2cccc(C(F)(F)F)c2)sc1=O`: the inhibition is -7.14%.
Consider `CCCc1ccc(OCc2ccc(C(=O)N/N=C/c3cccc([N+](=O)[O-])c3)o2)c(OC)c1`, for which the inhibition is 53.7% (active).
The figure for `Cc1nc2c(OCc3cccc(Cl)c3)cccn2c1N(C)CC1CC1` is -11.2%; for `CC(C)OC(=O)c1ccc(NCc2cc(O)ccc2O)cc1Cl` it is 55.2% (active); for `NS(=O)(=O)c1cccc(NC(=O)COC(=O)/C=C/c2ccco2)c1` it is 40.9%.
`O=C(c1ccc(CS(=O)Cc2ccccc2Cl)o1)N1CCN(c2ccccc2)CC1` (stereo not given): the inhibition was 2.07%.
The figure for `COc1ccccc1N1CCN(Cc2ccc(OC)c3ccccc23)CC1` is 112% (active).
The figure for `C[C@H]([C@@H](O)[C@@H](O)[C@@H](C)C(C)(C)C)[C@H]1CC[C@H]2C3CC[C@H]4C[C@H](OS(=O)(=O)O)[C@@H](OS(=O)(=O)O)C[C@]4(C)[C@H]3CC[C@]12C` (stereo not given in full) is 9.95%.
Consider `CC(=O)Nc1cc(-c2ccccc2F)cn2c(-c3cccc(C(F)(F)F)c3)cnc12`, for which the inhibition was -25.4%.
For `CCN1C(=O)c2cccc3c(S(=O)(=O)Nc4ccccc4O)ccc1c23`, the inhibition was 112% (active).
The figure for `O=c1[nH]c(=O)n(Cc2ccco2)c2c1C(C(F)(F)F)(C(F)(F)F)N=C(c1ccco1)N2` is 51.3% (active); for `COc1ccc(CC(N)c2csc(NC(=O)Nc3ccc(C(C)C)cc3)n2)cc1` (stereo not given) it is -7.74%.
The figure for `CC1(C(=O)NCC2CCOCC2)Cc2c(-c3cccc(C(N)=O)c3)ccnc2O1` (stereo not given) is -1.25%; for `CCCCC[C@@H]1C=C(C(=O)OCC)[C@H](c2ccccc2)N1S(=O)(=O)c1ccc(C)cc1` it is 3.46%; for `CC(=O)Nc1cc(-c2ccccc2N(C)C)cn2c(-c3ccc(F)c(Cl)c3)cnc12` it is -4.22%.
The value for `O=C(NCCOc1ccccc1)N1[C@H]2CC[C@@H]1C=C(c1ccc(F)cc1OCc1ccccc1)C2` was -2.23%; that for `CCCN(CCC)c1nc2c(C)cccn2c(=O)c1/C=C1/SC(=S)N(Cc2ccco2)C1=O` was 146% (active).
Turning to `C/C(=N\NC(=O)c1ccc2ccccc2c1)c1cccnc1`, the inhibition was -7.71%.
The value for `CCCNC(=O)C1(C)CCN(Cc2ccc(Cl)c(Cl)c2)C1` (stereo not given) was 3.78%; that for `O=C(COC(=O)/C=C/c1ccc(Br)o1)Nc1cccc(S(=O)(=O)N2CCOCC2)c1` was 72.1% (active); that for `CC1(Cc2cccc(C#N)c2)C(=O)Nc2ccc(-c3cccc(C(F)(F)F)c3)cc21` (stereo not given) was -26.8%.
For `Cc1cccc(C(=O)NC2CCN(CC(=O)Nc3cccc(Cl)c3)CC2)c1`, the inhibition is -0.446%.
The figure for `NC(Cc1ccc(F)cc1)c1csc(Nc2nncc3ccccc23)n1` (stereo not given) is -17.9%.
The figure for `CC(C)OCCCNc1ncnc2c1[nH]c1ccc(F)cc12` is 65.5% (active); for `COC(=O)c1ccc(NCC(=O)c2ccccc2)cc1` it is 3.71%; for `O=C1[C@H]2[C@@H](c3ccc(C(F)(F)F)cc3)N[C@]3(CCCN(Cc4ccc(Br)cc4)C3=O)[C@H]2C(=O)N1Cc1ccccc1` it is 1.02%.
The figure for `Nc1nnc2c(C(F)(F)F)nc3ccccc3n12` is 44%; for `COc1cccc(CNc2nc(NCc3ccccc3OC)nc3ccsc23)c1` it is -2.52%; for `CC(=O)NC1CCN(CC(=O)Nc2nccs2)CC1` it is 4.49%.
Regarding `COc1cccc(CNC(=O)c2nnn(CC(=O)Nc3cc(C)ccc3C)c2N)c1`, the inhibition was 9.65%.
